Test results: PubChem BioAssay AID743152 (Broad Institute, 2013)
Calls of active or inactive are those of the source.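 The calls were made as follows: active = compounds that cut cell ATP glow, with a fitted half-effect dose at or under their top tested dose; inconclusive = flat partial loss of 30 to 70 percent, or poor fit; inactive = the rest.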

Test: viability loss in A549 lung cancer cells – cell-based, CellTiter-Glo luminescence, dry powder, set 2, cytotoxicity control, dose response (AID 743152)
Details: CellTiter-Glo ATP luminescence, 72 h; series mostly up to 26 µM

Row | SMILES | outcome
1 | CC(=O)Nc1ccc(C2=NNC(=O)C[C@H]2C)cc1[N+](=O)[O-] | inactive
2 | O=C1CN2Cc3c(ccc(Cl)c3Cl)N=C2N1 | inactive
3 | C[C@@H]1CC(=O)NN=C1c1ccc(Cl)cc1 | inactive
4 | C[C@@H]1CC(=O)NN=C1c1ccc(F)c(F)c1 | inactive
5 | C[C@H]1CC(=O)NN=C1c1ccc(N2CCOCC2)c(F)c1 | inactive
6 | C[C@@H]1CC(=O)NN=C1c1ccc(C2CCCCC2)cc1 | inactive
7 | Cn1c(NC(=O)c2ccccc2)nc2ccccc21 | inactive
8 | C[C@@H]1CC(=O)NN=C1c1ccc(N2CCOCC2)c(F)c1 | inactive
9 | C[C@@H]1CC(=O)NN=C1c1ccc(N2CCOCC2)cc1 | inactive
10 | C[C@@H]1CC(=O)NN=C1c1ccc(-c2cncnc2)cc1 | inactive
11 | COc1cc2c(cc1OC)-c1cc(=Nc3c(C)cc(C)cc3C)n(C)c(=O)n1CC2 | inactive
12 | CCN1N=C(c2ccc(N(CC)CC)cc2)[C@H](C)CC1=O | inactive
13 | CCN(CC)c1ccc(C2=NNC(=O)CC2C)cc1[N+](=O)[O-] (stereo not drawn) | inactive
